Most compounds without a hit are left out; they make up all but 1.1% or so of the library.
AGP1-GFP MLPCN – modulators of AGP1-GFP expression in yeast TOR pathway, primary screen, cell-based, multiplex flow cytometry, S. cerevisiae, MLPCN library; 3 h; GFP as percent of DMSO wells; GFP response vs DMSO, % at 10 µM; actives 0.02% (n = 320,000);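 active = GFP response relative to DMSO above a set limit, near screen average plus 3 SD, cut at about 150% in these data; inconclusive = fewer than 70 cells counted for the yeast strain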;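 also: median GFP channel fluorescence of the gated AGP1 strain per well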
VLA-4 inh – inhibition in human VLA-4 binding assay, primary screen, VLA-4 allosteric modulator project, MLPCN library, flow cytometry, VLA-4 expressing cells; Integrin alpha-4 (Homo sapiens), P13612; ligand binding flow cytometry; inhibition, % (about 7 µM as worked out from the volumes in the protocol); actives 0.2% (n = 330,000); in the data active = inhibition above about 50%
Target sequence (P13612 whole entry, looked up): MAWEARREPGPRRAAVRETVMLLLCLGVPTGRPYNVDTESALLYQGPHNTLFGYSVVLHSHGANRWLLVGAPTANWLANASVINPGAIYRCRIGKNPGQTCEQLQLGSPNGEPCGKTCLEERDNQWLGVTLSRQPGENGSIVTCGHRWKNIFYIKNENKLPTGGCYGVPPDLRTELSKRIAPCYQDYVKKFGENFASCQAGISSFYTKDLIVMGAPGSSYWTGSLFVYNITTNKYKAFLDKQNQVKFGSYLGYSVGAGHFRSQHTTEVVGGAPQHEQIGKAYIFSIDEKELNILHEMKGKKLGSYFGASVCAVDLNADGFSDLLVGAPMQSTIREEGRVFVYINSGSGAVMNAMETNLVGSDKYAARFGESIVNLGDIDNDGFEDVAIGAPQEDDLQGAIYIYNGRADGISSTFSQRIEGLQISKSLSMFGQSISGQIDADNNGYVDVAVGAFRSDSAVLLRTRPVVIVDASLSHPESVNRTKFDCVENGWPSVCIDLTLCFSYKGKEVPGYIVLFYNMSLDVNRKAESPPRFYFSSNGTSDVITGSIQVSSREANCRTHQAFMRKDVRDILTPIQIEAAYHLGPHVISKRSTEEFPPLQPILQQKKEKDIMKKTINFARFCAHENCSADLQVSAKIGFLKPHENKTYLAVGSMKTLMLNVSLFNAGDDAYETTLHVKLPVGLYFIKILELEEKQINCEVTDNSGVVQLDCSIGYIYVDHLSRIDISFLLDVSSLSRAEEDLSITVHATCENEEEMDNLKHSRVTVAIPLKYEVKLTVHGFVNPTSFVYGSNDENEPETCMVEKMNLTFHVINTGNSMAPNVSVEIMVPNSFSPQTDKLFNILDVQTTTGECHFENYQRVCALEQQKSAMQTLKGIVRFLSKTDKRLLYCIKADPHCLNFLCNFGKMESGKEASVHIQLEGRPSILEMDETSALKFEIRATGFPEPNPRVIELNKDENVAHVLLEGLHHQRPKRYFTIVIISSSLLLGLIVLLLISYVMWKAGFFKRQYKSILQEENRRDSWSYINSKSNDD
MEP2-GFP yeast – modulators of MEP2-GFP levels in yeast, primary screen, S. cerevisiae, multiplex flow cytometry, MLPCN library; S. cerevisiae MEP2-GFP strain, 3 h; 100% = DMSO control level; GFP response vs DMSO, % at 10 µM; actives 0.51% (n = 330,000);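 active = GFP response versus DMSO above a set limit, roughly screen mean plus 3 SD, cut at about 180% in these data; inconclusive = fewer than 70 cells counted for a yeast strain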;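 also: median GFP fluorescence of the barcode-gated MEP2-GFP cells per well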
RPL19A-GFP yeast – RPL19A-GFP expression modulators in yeast, primary screen, cell-based, S. cerevisiae, multiplex flow cytometry, MLPCN; S. cerevisiae RPL19A-GFP strain, 3 h; active compounds read low; percent response vs DMSO, % at 10 µM; actives 0.3% (n = 330,000); AID 2025, 2009;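 active = percent response vs DMSO below 50%; inconclusive = fewer than 70 events counted for the yeast strain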;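 also: median channel GFP fluorescence of the barcoded RPL19A-GFP strain; ratio of sample median GFP to plate DMSO average so 100% = DMSO; lower means less RPL19A-GFP as with rapamycin TOR inhibition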
CIT2 TOR yeast – modulators of CIT2-GFP expression in yeast, primary screen, S. cerevisiae, GFP fusion, multiplex flow cytometry, MLPCN library | actives 0.065% (n = 320,000) | S. cerevisiae CIT2-GFP strain, 3 h; 100 means same as DMSO wells | AID 2029, 2009 | GFP response vs DMSO, % at 10 µM;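 active = GFP response relative to DMSO above a set limit, near the screen mean plus 3 SD, cut at about 150% in these data; inconclusive = Fewer than 70 cells measured for a yeast strain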;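 also: ratio of well median GFP fluorescence to mean of DMSO wells on the plate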
LAP4 TOR yeast – modulators of LAP4-GFP expression in yeast, primary screen, S. cerevisiae, multiplex flow cytometry, MLPCN library; 3 h; median GFP as percent of DMSO wells; GFP response vs DMSO, % at 10 µM; actives 0.34% (n = 320,000);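 active = GFP response vs DMSO above a set limit, about the screen mean plus 3 SD, cut at about 150% in these data; inconclusive = under 70 cell events counted for the yeast strain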
An asterisk follows results filed as active; i = inactive; ? = inconclusive; / = not tested or not shown; [ ] = another dose, or the depositor's remark.

SMILES | AGP1-GFP MLPCN | VLA-4 inh | MEP2-GFP yeast | RPL19A-GFP yeast | CIT2 TOR yeast | LAP4 TOR yeast
CC(NC(=O)c1cc(F)c(F)c(F)c1F)c1ccc(-n2ccnc2)cc1 (stereo not drawn) | 105 | -8 | 109 | 107 | 105 | 99
N#Cc1c(N)nc(SCc2ccccc2)c(C#N)c1-c1ccco1 | ? | 3 | ? | 17*[may fluoresce violet] | ? | ?
NS(=O)(=O)c1ccc(NC(=O)COC(=O)c2cc([N+](=O)[O-])ccc2Cl)cc1 | 109 | 1 | 97 | 99 | 80 | 103
COc1cc(C)c(C)cc1S(=O)(=O)N1CCCCC1c1cccnc1 (stereo not drawn) | 96 | -2 | 207* | 91 | 69 | 115
N#C/C(=C\c1c(N2CCCCC2)nc2ccccn2c1=O)C(=O)NC1CCS(=O)(=O)C1 (stereo not drawn) | 28 | -9 | 260*[may fluoresce violet] | 53 | ? | 85
O=C(COc1ccc2c3c(c(=O)oc2c1)CCC3)N1CCCC1 | ? | 0 | 238*[may fluoresce violet] | 59 | ? | 88
Cc1cc(N=Nc2ccccc2C(=O)O)c(C)c(C)c1O | 94 | 2 | 132 | 97 | 151* | 123
Cn1cccc1C(=O)C(=O)Nc1ccc(F)c(F)c1 | ? | 8 | 93 | 47*[may fluoresce violet] | ? | 125
CNc1nc(-c2ccccc2)cc(C(F)(F)F)c1C#N | 23 | 15 | 220* | 75 | 103 | 91
CC(=O)Nc1c2c(nn1-c1ccc(F)cc1)CSC2 | 112 | 8 | 102 | 97 | 98 | 109
CC(C)Nc1ncnc2c1cnn2Cc1ccc(Cl)cc1 | 15 | 22 | 247*[may fluoresce violet] | 64 | ? | 90
COc1ccc(NC(=O)CN(C)C(=O)CNC(=O)c2ccc(C)s2)cc1 | 106 | 19 | 105 | 103 | 101 | 104
CN(C)c1ccc(/C=C2/SC(=O)N(CCN=C3NS(=O)(=O)c4ccccc43)C2=O)cc1 | ? | -12 | 178*[may fluoresce violet] | 57 | ? | 88
OC(COc1ccccc1)CN1CCCCCC1 (stereo not drawn) | 101 | -4 | 95 | 96 | 93 | 97
COc1ccc(NC(=O)c2cc(-c3ccccc3)nc3c2cnn3C(C)C)c(OC)c1 | 100 | 11 | 95 | 104 | 96 | 116
COc1ccc(S(=O)(=O)Nc2cc(Cl)ccc2OC)cc1 | 97 | -4 | 99 | 94 | 98 | 104
O=C(NCCc1ccccc1)c1ccc2nc(-c3ccco3)c(-c3ccco3)nc2c1 | 101 | 2 | 108 | 99 | 100 | 107
COC(=O)c1cc2c(=O)n3ccccc3nc2n(Cc2cccnc2)c1=N | ? | -1 | ? | 22*[may fluoresce violet] | ? | ?
Oc1c(C(c2ccccn2)N2CCC(Cc3ccccc3)CC2)cc(Cl)c2cccnc12 (stereo not drawn) | ? | -13 | 299*[may fluoresce violet] | 45*[may fluoresce violet] | ? | 169*[may fluoresce violet]
c1ccc(Cn2c(-c3ccco3)nc3nc4ccccc4nc32)cc1 | 98 | -32 | 112 | 97 | 114 | 104
COCCNC(=O)C(c1ccc(O)cc1)N(Cc1ccco1)C(=O)CCC(=O)Nc1ccccn1 (stereo not drawn) | ? | -3 | 230*[may fluoresce violet] | 48*[may fluoresce violet] | ? | 78
Cc1ccccc1-c1nc2cc(Cl)ccc2o1 | 91 | 7 | 98 | 92 | 94 | 90
CCN1C(=O)/C(=C/C=C2\C=CN(CC)c3ccccc32)SC1=S | 18 | 27 | 430*[may fluoresce violet] | 40*[may fluoresce violet] | ? | 74
Cc1ccc(N2CC(C(=O)Nc3nc4ccc(S(C)(=O)=O)cc4s3)CC2=O)cc1C (stereo not drawn) | 109 | -6 | 105 | 104 | 106 | 106
COc1ccc2oc(C(=O)Nc3nc(-c4ccccn4)cs3)c(C)c2c1 | 96 | -23 | 110 | 95 | 105 | 147
SMILES | AGP1-GFP MLPCN | VLA-4 inh | MEP2-GFP yeast | RPL19A-GFP yeast | CIT2 TOR yeast | LAP4 TOR yeast
Oc1c(C(c2ccccc2Cl)N2CCCC2)ccc2cccnc12 (stereo not drawn) | 90 | 7 | 116 | 92 | 96 | 131
O=C1CC2(CCN(C(=O)C3CC(=O)N(c4ccc(F)cc4)C3)CC2)Oc2ccccc21 (stereo not drawn) | 102 | -31 | 106 | 99 | 102 | 103
CN1C[C@H](C(=O)N[C@]2(C)O[C@@]3(O)[C@@H]4CCCN4C(=O)[C@H](Cc4ccccc4)N3C2=O)CC2c3cccc4[nH]cc(c34)C[C@H]21 (stereo partly drawn) | 103 | -1 | 100 | 105 | 130 | 120
Cc1cccnc1NC(=O)C(C)N1C(=O)c2ccccc2C1=O (stereo not drawn) | 20 | -4 | 738*[may fluoresce violet] | 52 | ? | 101
CN(C)S(=O)(=O)c1ccc(C(=O)/C=C/c2cccnc2)cc1 | ? | 7 | 266*[may fluoresce violet] | 63 | ? | 82
O=C(N/N=C/c1ccc(Br)s1)c1c[nH]c2ccccc12 | 103 | 12 | 119 | 106 | 100 | 104
CCOC(=O)c1sc(Nc2nc3c(OC)cccc3s2)nc1C | 33 | -7 | 247* | 80 | 97 | 104
CC(C)CC(=O)NC(=S)Nc1nc(-c2ccc(Cl)cc2)cs1 | 101 | 7 | 98 | 104 | 99 | 96
COc1ccc(N(CC(=O)NCc2ccccc2)S(=O)(=O)c2c(C)n[nH]c2C)cc1 | 96 | 5 | 94 | 98 | 96 | 89
O=C1c2ccccc2-c2onc3ccc(Oc4ccccc4)c1c23 | 90 | i | 166 | 83 | 125 | 234*
CCCCCn1c(-c2ccco2)nc2nc3ccccc3nc21 | 83 | -15 | 209*[may fluoresce violet] | 96 | ? | 111
CN(C(=O)Cn1cnc([N+](=O)[O-])n1)C1CCCCC1 | ? | -1 | 212*[may fluoresce red and violet] | ? | ? | 87
CCN(CC)S(=O)(=O)c1cc([N+](=O)[O-])ccc1NNC(=O)Nc1ccc(Cl)c(Cl)c1 | ? | 1 | 376*[may fluoresce violet] | 53 | ? | 115
CCOC(=O)C1(C/C(C)=N/NC(N)=O)CC(C)(C)OC1=O (stereo not drawn) | 16 | 21 | 176*[may fluoresce violet] | 43*[may fluoresce violet] | ? | 91
Cc1[nH]c2ccccc2c1C(c1ccccn1)N1CCC(C(N)=O)CC1 (stereo not drawn) | 79 | 13 | 84 | 85 | 79 | 150*
COc1cccc(C(=O)C(C#N)=C(SC)SC)c1 | 96 | 31 | 93 | 95 | 71 | 171*
CN1CC(=O)NC1=NC(=O)C12CC3CC(CC(C3)C1)C2 | 89 | 9 | 99 | 93 | 79 | 229*

High-throughput results (PubChem BioAssay)
